Screening data as filed in PubChem BioAssay.
BH1578 lux ind: inducers of Vibrio cholerae quorum light production without autoinducers. V. cholerae BH1578 lux reporter, luminescence, 6 h. activation, % at 18.7 µM. 0.16% of 350,000 active; in the data active = activation mostly above about 9.7%, no sharp cut-off; inconclusive = no clear call, values can overlap the other calls; inactive = mostly below about 3.7%
Autofluor counter: compound fluorescence in toxin protease inhibitor counterscreen; compound autofluorescence counterscreen, microsphere flow cytometry; stronger effect = higher value; fluorescence intensity (test concentration not listed); 3.1% of 360,000 active; AID 624483; in the data active = fluorescence intensity above about 16000; inconclusive = no clear call, values can overlap the other calls
BoNT A protease: inhibitors of Botulinum neurotoxin A light chain protease | multiplex microsphere protease substrate cleavage, flow cytometry | inhibition, % at 10 µM | 0.17% of 360,000 active | AID 588499
Anthrax LF prot: blocks Bacillus anthracis lethal factor protease; multiplex microsphere protease cleavage assay, LF; P15917; 0.12% of 360,000 active; inhibition, % at 10 µM
BoNT-F LC inh: inhibitors of Botulinum neurotoxin F light chain protease; Multiplex microsphere protease cleavage assay, flow cytometry; inhibition, % at 10 µM; 0.22% of 360,000 active; in the data active = inhibition above about 35%, passing the limit was not always enough; inconclusive = no clear call, values can overlap the other calls
Of the large screens only hits and unclear results are named; the others gave an inactive call; ! = not confirmed by another sample. This is a sample that favours compounds with a hit; in the whole collection about 3.5% have one here. Rule as the data show it, unless noted: active = inhibition above about 30%; inconclusive = no clear call, values can overlap the other calls; inactive = below that.

CN(Cc1ccccc1)Cc1nc2c([nH]1)c(=O)[nH]c(=O)n2C	Autofluor counter 16968
COC(=O)Cn1c(=O)c2c(nc(Br)n2CC(=O)OC)n(C)c1=O	Autofluor counter 22104
CCCCc1nc2ccccc2c(=O)n1-c1ccc(Cl)cc1[N+](=O)[O-]	Autofluor counter 22486, BoNT A protease inconclusive
CC(C(=O)Nc1cccc(S(=O)(=O)N2CCOCC2)c1)N1CCN(C)CC1 (stereo not drawn)	none
Cc1ccc(S(=O)(=O)N(CC(=O)Nc2ccc(C(N)=O)cc2)C(=O)N2CCN(C)CC2)cc1	BoNT-F LC inh inconclusive
O=c1[nH]cnc2c1cnn2Cc1ccccc1	Autofluor counter 21532, BoNT A protease inconclusive
CCOCCCN1C(=O)CN(C2CCCCCC2)C(=O)C1c1ccc(OC)cc1 (stereo not drawn)	Autofluor counter 19637
CCN(CC)c1ccc(C(=O)NNC(=O)CNC(=O)c2cccs2)cc1	none (no result: Autofluor counter, BoNT A protease, Anthrax LF prot, BoNT-F LC inh)
COc1cc(/C=N/N2CCN(c3ccccc3OC)CC2)ccc1O	Autofluor counter 16130, BoNT A protease inconclusive
Cc1ccc(C(c2nnnn2CC2CCCO2)N2CCN(Cc3ccccc3)CC2)cc1 (stereo not drawn)	none
COc1ccc(S(=O)(=O)Cc2ccccc2)cc1N	Autofluor counter 23710
O=C(c1ccco1)N1CCN(Cc2cc(=O)c(OCc3ccccc3F)co2)CC1	Autofluor counter inconclusive
CC1CCCCC1N1CN=C(Nc2nc3ccccc3s2)NC1 (stereo not drawn)	Autofluor counter 23381
CN(/N=C/c1cccnc1)c1cnn(-c2ccc(F)c(Cl)c2)c(=O)c1Cl	BoNT A protease inconclusive, BoNT-F LC inh 36.4
CN(C)c1ccc(/C=C/[N+](=O)[O-])cc1	BoNT A protease 50.2, BoNT-F LC inh 48.1
COC(=O)c1cc(C(=O)OC)n(Cc2ccc(Br)cc2)n1	Autofluor counter 21618, BoNT A protease inconclusive
O=C(CSc1nnc(-c2cccs2)o1)NCC1CN(Cc2ccccc2)CCO1 (stereo not drawn)	Autofluor counter 20699
O=[N+]([O-])c1c(NCCCO)cc(Sc2nc3ccccc3s2)c2nonc12	Autofluor counter 23409, BoNT A protease inconclusive
Cc1cc(=O)[nH]c(SCc2nc3ccccc3s2)n1	none
CC[C@]1(C(=O)OC)[C@H]2C(=O)N(C)C(=O)[C@H]2[C@H]2CN=C(SC)N21	none
CC(C)CC(=O)Nc1ccc(C(=O)COC(=O)C2CCC2)cc1	none
Cc1ccccc1-n1c(SC2CCOC2=O)nnc1-c1ccncc1 (stereo not drawn)	none
CC(=O)Nc1ccc2c(c1)nc1n2CCOC1	Autofluor counter 24292, BoNT A protease inconclusive
CCC(=O)Nc1ccc(OCC2CCCO2)cc1 (stereo not drawn)	BoNT-F LC inh inconclusive
CCOC(=O)C1=C(COC(=O)c2ccc(Cl)cc2[N+](=O)[O-])NC(=O)NC1C (stereo not drawn)	Autofluor counter inconclusive
C=CCN1C(=O)C2(c3ccccc31)C1CCCC=C1C(C#N)=C(N)C2(C#N)C#N (stereo not drawn)	none
COc1ccc(C(=O)c2sc3nc(C)cc(-c4cccs4)c3c2N)cc1OC	BoNT A protease 71, Anthrax LF prot 49, BoNT-F LC inh 47
Cc1ccc(NC(=O)CSc2nsc(SCC(=O)Nc3ccc(C)cc3C)c2C#N)c(C)c1	none
Cn1c(-c2ccc3c(c2)OCO3)cnc1NCc1ccccc1	Autofluor counter 22213
Cc1oc2c(cc(NS(=O)(=O)c3ccc4c5c(cccc35)C(=O)N4)c3ccccc32)c1C(=O)OC(C)C	Autofluor counter 19667
Cc1ccc(C(=O)CC(C(=O)O)c2cn(CCC#N)c3ccccc23)cc1 (stereo not drawn)	none
Cc1nn(CCCC(=O)Nc2cc(Oc3ccc(F)cc3)cc([N+](=O)[O-])c2)c(C)c1[N+](=O)[O-]	none
Cc1cc(C)n(-c2nc(SCCN(C)C)c3c4c(sc3n2)CCCC4)n1	Autofluor counter 17751
O=c1ccc2cc(S(=O)(=O)NCc3ccccc3)ccc2[nH]1	none
Cc1ccccc1NC(=O)CC1S/C(=N/c2nccs2)N(C)C1=O (stereo not drawn)	none
O=C(c1cc(-c2ccc(O)cc2)on1)N1CCN(c2ccc(F)cc2)CC1	none
CCc1cc(=O)oc2cc3oc(C)c(C)c3cc12	Autofluor counter 19139, BoNT A protease inconclusive
CN(CC(=O)Nc1cccc(F)c1)C(=O)CCCNC(=O)c1ccc(Cl)cc1	BoNT-F LC inh inconclusive
O=C(CSc1nnc(Nc2ccccc2)s1)Nc1ccc(S(=O)(=O)N2CCOCC2)cc1	none
CC(OC(=O)CN(C)S(=O)(=O)c1ccc(Cl)cc1)C(=O)Nc1ncc(Cl)cc1Cl (stereo not drawn)	Autofluor counter 23244
Cc1ccc(-c2ccc(CCC(=O)O)n2-c2cccc(O)c2)cc1	Autofluor counter 19713
Cn1c2ccccc2c2ncn(Cc3ccco3)c(=O)c21	Autofluor counter 19514
Cc1nnc(-c2cccc(Br)c2)c2cn(-c3ccc(Br)cc3)nc12	Autofluor counter 17435
O=C(Nc1cccc(Cl)c1)C1CCCN(S(=O)(=O)c2ccc(F)cc2)C1 (stereo not drawn)	Autofluor counter 20734
COc1ccc(CSc2nc(C)cc(=O)[nH]2)cc1Br	Autofluor counter 23006
Cc1c(C(=O)N2CCCc3ccccc32)oc2ccc(S(=O)(=O)N3CCOCC3)cc12	Autofluor counter 16777
CC12CCC(C(=O)NCCCN3CCOCC3)(C(Br)C1=O)C2(C)C (stereo not drawn)	none
COc1ccc(C(=O)NCCS(=O)(=O)N2CCN(Cc3ccccc3)CC2)cc1	none
COc1cc(NC(=O)c2ccccc2F)ccc1NC(=O)c1cc2ccccc2o1	BoNT-F LC inh inconclusive
CCn1cc(C(=O)O)c(=O)c2cc(OC)ccc21	Autofluor counter 19754
COC(=O)c1ccccc1NC(=O)CN1C(=O)c2ccccc2C1=O	none (no result: Autofluor counter, BoNT A protease, Anthrax LF prot, BoNT-F LC inh)
Cc1nn(C(C)C(=O)NC(C)CCc2ccccc2)c(=O)c2cc3occc3n12 (stereo not drawn)	none
Cc1c(NC(=O)c2n[nH]c(=O)c3ccccc23)c(=O)n(-c2ccccc2)n1C	Autofluor counter 21768
Cc1cc(C)c(NC(=O)CN2CCN3CCCC3C2)c(C)c1 (stereo not drawn)	Autofluor counter 21570!
COc1ccc(OCCC(=O)Nc2ccc(S(N)(=O)=O)cc2)cc1	none
COc1ccc(C=C2C=C(C(C)(C)C)C(=O)C(C(C)(C)C)=C2)cc1OC	BoNT A protease 85.5
CC(C)c1nc2oc3c(NCC4CCCO4)ncnc3c2c2c1COC(C)(C)C2 (stereo not drawn)	Autofluor counter 22704
O=C(CSc1nnc(Cc2cccs2)n1Cc1ccco1)Nc1cccc(Cl)c1	Autofluor counter 22807
CCOc1ccc(NC(=O)CC2C(=O)N(c3ccccc3)C(=O)N2Cc2ccccn2)cc1 (stereo not drawn)	Autofluor counter 22858, BoNT A protease inconclusive
Cc1cccn2c(=O)nc(SCC(=O)c3ccccc3)nc12	none (no result: Autofluor counter, BoNT A protease, Anthrax LF prot, BoNT-F LC inh)
COc1ccc(CN2CCNC(=O)C2CC(=O)N(C)Cc2nc(C)cs2)c(OC)c1 (stereo not drawn)	none
COc1ccc(C)cc1-n1nnnc1SCC(=O)NC1CCCC1	none (no result: Autofluor counter, BoNT A protease, Anthrax LF prot, BoNT-F LC inh)
CC(=O)Nc1ccc(S(=O)(=O)N2CCN(c3cnn(C)c(=O)c3Cl)CC2)cc1	none
Cc1cc(=O)oc2cc(OS(C)(=O)=O)ccc12	none
C=CCNC(=O)CSc1nnc(-c2cccs2)o1	none
O=C1CC(N2CCN(C/C=C/c3ccccc3)CC2)C(=O)N1Cc1ccc(N2CCCC2=O)cc1 (stereo not drawn)	Autofluor counter 19939
COc1cc(C(=O)OCC(=O)NC(=O)C2CCCCC2)ccc1OC(F)F	none
